Experimental findings from PubChem BioAssay AID588692 (Broad Institute, 2011) are described below.

Values joined by “and” are separate entries in the source; they are usually repeats but may differ in a detail not shown here. Identical values can stand only once. In all, about 360,000 compounds went through this assay and about 830 (0.23%) were called active. The list comes from a sample in which actives are over-represented; it also holds similar structures and randomly drawn compounds. A number with no mark means an inactive call.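 Rule for the calls: active = mean luciferase reporter signal, scaled so untreated is 0 and the glycosylation-blocking control 100, at or above a set limit in every replicate; inconclusive = mean reaches the limit but not every replicate does; inactive = mean below the limit.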

The experiment is described as follows: D54 reporter luminescence gain compounds – D54 ERlucT cells, set 2, N-linked glycosylation inhibitor project, primary screen (AID 588692).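 Note: luciferase carries N-glycosylation sites so blocking glycosylation raises the light; 0% = median of neutral control wells and 100% = median of 100 nM tunicamycin wells.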 The settings on record: D54 ERlucT glycosylation luciferase reporter, 24 h; at 12.5 µM; hits give high values; percent of 100 nM tunicamycin response. A general note: In a reporter assay the amount or activity of a reporter protein is the signal.
In the case of `CN(CCOc1ccc(CC2SC(=O)NC2=O)cc1)c1ccccn1` (centres undefined), the reporter increase was 4.03% and 1.28%.

As to `NNC(=O)CNC(c1ccccc1)c1cc(Cl)ccc1NC(=O)c1ccccc1` (centres undefined), the reporter increase was -3.39%.

On to `CSCCC(C(=O)NC1=NCCS1)N1C(=O)c2ccccc2C1=O` (centres undefined), for which the reporter increase was -0.003%.

In the case of `Nc1ccc(C(=O)Nc2ccccc2N)cc1`, the reporter increase was 69.6% (active).

For `Cc1ccc(C(=O)Nc2ccc3c(c2)OCCO3)cc1S(=O)(=O)N1CCOCC1`, the reporter increase was -2.07%.

Consider `COc1ccc(-c2coc3c(C(=O)NC(C)C)cccc23)c(C)c1`, for which the reporter increase was -2.53%.

Regarding `O=C1/C(=C\c2ccc(O)cc2)CCC1CNc1ccc(Cl)cc1` (centres undefined), the reporter increase was 10.4%.

In the case of `O=C(O)CC(Cc1ccccc1)C(=O)Nc1ccc([N+](=O)[O-])cc1` (centres undefined), the reporter increase is -1.27%.

For the compound `COc1ccc(C2=Nn3c(nnc3-c3ccccc3OC)SC2)cc1OC1CCCC1`, the reporter increase is 33.9% (active).

For `COc1cc(CCN=Cc2ccccc2O)c([N+](=O)[O-])cc1OC`, the reporter increase is 2.9%.

For the compound `Cc1cc(F)ccc1N1CCC(N2CCN(C)C(CCO)C2)CC1` (centres undefined), the reporter increase is -1.14%.

Take `CC(C)(Oc1ccc(C2CC2(Cl)Cl)cc1)C(=O)O` (centres undefined): the reporter increase was 4.07%.

Regarding `COc1cccc(C(NC(C)=O)c2nc(-c3cnc4ccccc4c3)cs2)c1` (centres undefined), the reporter increase was 1.72%.

Consider `COc1cccc(OC)c1C(=O)Nc1ccc2c(c1)n(C)c(=O)n2C`, for which the reporter increase is 9.32%.

Regarding `Cc1ccccc1Nc1nc(N)nc(CN2CCN(c3ccccn3)CC2)n1`, the reporter increase was 1.95%.

As to `Cc1ccc(Nc2nc(N)nc(CN3CCN(Cc4ccccc4)CC3)n2)cc1Cl`, the reporter increase was 49% (active).

In the case of `O=C(COC(=O)Cn1cnc2ccccc21)Nc1cccc2c1C(=O)c1ccccc1C2=O`, the reporter increase is 103% (active).

As to `Cc1cccc(C)c1OCCN1CCOCC1`, the reporter increase was -0.152%.

Consider `Cc1ccc(Nc2nc(CSc3nnc(-c4ccncc4)n3-c3ccccc3C)cs2)cc1`, for which the reporter increase was -2.15%.

As for `COc1ccc(OC)c2[nH]c(=O)c(CCNC(=O)C(=O)c3c[nH]c4ccccc34)cc12`, the reporter increase was -0.931%.

As to `CCc1c(C)n([O-])c2c([n+]1=O)CCCCC2`, the reporter increase is 2%.

In the case of `COc1ccc(CNC(=O)C[C@H]2C[C@H](C(=O)N3CCOCC3)[C@@]3(C)c4[nH]c5cc(CCC(=O)N(C)C)ccc5c4CCN3C2=O)cc1OC`, the reporter increase is 1.84%.

`COc1ccc(-c2ccc(CN3C(CC(C)C)C(=O)N(Cc4cn(CC5CCCCC5)nn4)CCS3(=O)=O)cc2)cn1` (centres undefined): the reporter increase is 4.1%.

For `O=C(NCCN1CCOCC1)c1cc(Sc2cccc(Cl)c2)nc2ccccc12`, the reporter increase is -2.52%.

Turning to `Cc1sc2ncnc(SCC(=O)Nc3ccc(CN4CCCC4)cc3)c2c1C`, the reporter increase was -0.51%.

As to `CC(C)C[C@H](NC(=O)NCCc1ccc(Cl)cc1)C(=O)O`, the reporter increase is 0.0345%.

As to `C=CCn1c(SCC(=O)NCCCO)nc2sc3c(c2c1=O)CCC3`, the reporter increase was 0.299%.

Turning to `O=[N+]([O-])c1ccc(C=Nc2ccc(Cl)cc2Cl)s1`, the reporter increase is 36.7% (active).

`CC/C(=N/Nc1ccccc1)c1cnnc(SC)n1`: the reporter increase was 0.994%.

In the case of `CC(C)CC1C(=O)N(Cc2cn(CC3CCCCC3)nn2)CCS(=O)(=O)N1Cc1ccc(-c2ccc(Cl)cc2)cc1` (centres undefined), the reporter increase was -5.63%.

As for `CCCNC(=O)C1(C)CCN(C(=O)c2cc(F)ccc2C)C1` (centres undefined), the reporter increase was -0.06%.

For the compound `CC1CCN(c2ccc(C(=O)NCc3ccc4c(c3)OCO4)cc2[N+](=O)[O-])CC1`, the reporter increase is -1.89%.

With `CCn1c(SCC(=O)NC2CC2)nnc1-c1ccccc1OC`, the reporter increase was 1.11%.

`Cc1ccc(S(=O)(=O)NC(=O)N2CCCN(Cc3ccc(F)cc3)CC2)cc1`: the reporter increase was -2.48%.

With `Cn1cnc2c1c(=O)n(Cc1ccccc1C#N)c(=O)n2C`, the reporter increase was 1.69%.

On to `CC(=O)Nc1ccc(SCC(=O)NC(=O)c2ccc(Cl)cc2)cc1`, for which the reporter increase is -6.32%.

As for `OC[C@@H]1CN(Cc2ccc3c(c2)OCO3)C[C@H](n2cnc3c(NCc4ccco4)ncnc32)O1`, the reporter increase is -0.219%.

Regarding `CCCNC(=O)C1(C)CCN(Cc2ccc(Cl)c(Cl)c2)C1` (centres undefined), the reporter increase was 0.635%.

With `CC12CN(Cc3ccccc3)CC(C)(CN(Cc3ccccc3)C1)C2=NO`, the reporter increase was -0.263%.

Take `O=C(CCN1C(=O)C2CCCCC2C1=O)Nc1ccc(OC(F)F)cc1` (centres undefined): the reporter increase is 0.177%.

As to `C=CCn1c(SCc2c(C)noc2C)nc2sc3c(c2c1=O)CCC(C)C3` (centres undefined), the reporter increase was 27.8% (active).

For `O=C(Nc1ccc(S(=O)(=O)N2CCc3ccccc3C2)cc1)c1ccccc1`, the reporter increase was -1.85%.

For the compound `Cc1ccc2nc(-c3ccncc3)cc(C(=O)Nc3ccncc3)c2c1`, the reporter increase is 29.9% (active).

Regarding `CSc1ncnc2c1ncn2CCCNCc1ccco1`, the reporter increase is -1.13%.
